# Data: PMC5540273 (PLoS ONE, 2017)
# Legend:
# Details in all cases: concentration: 1 μM, replicates: in singlicate; n = 1
# CSNK1G1 = tested on: CSNK1G1
# CSNK1G2 = tested on: CSNK1G2
# CSNK1G3 = tested on: CSNK1G3
# CSNK2A1 = tested on: CSNK2A1
# CSNK2A2 = tested on: CSNK2A2
# CTK = tested on: T1, CTK
# T1 construct: gene MATK
# DAPK1 = tested on: DAPK1
# DAPK2 = tested on: DAPK2
# DAPK3 = tested on: DAPK3
# DCAMKL1 = tested on: T2, DCAMKL1
# T2 construct: gene DCLK1
# DCAMKL2 = tested on: T3, DCAMKL2
# T3 construct: gene DCLK2
# DCAMKL3 = tested on: T4, DCAMKL3
# T4 construct: gene DCLK3
# DDR1 = tested on: DDR1
# DDR2 = tested on: DDR2
# DLK = tested on: T5, DLK
# T5 construct: gene MAP3K12
# DMPK2 = tested on: T6, DMPK2
# T6 construct: gene CDC42BPG
# DMPK = tested on: DMPK
# DRAK1 = tested on: T7, DRAK1
# T7 construct: gene STK17A
# DRAK2 = tested on: T8, DRAK2
# T8 construct: gene STK17B
# DYRK1A = tested on: DYRK1A
# 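Also: KINOMEscan kinase panel screen.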
Structure (SMILES),%Inh (CSNK1G1) [%],%Inh (CSNK1G2) [%],%Inh (CSNK1G3) [%],%Inh (CSNK2A1) [%],%Inh (CSNK2A2) [%],%Inh (CTK) [%],%Inh (DAPK1) [%],%Inh (DAPK2) [%],%Inh (DAPK3) [%],%Inh (DCAMKL1) [%],%Inh (DCAMKL2) [%],%Inh (DCAMKL3) [%],%Inh (DDR1) [%],%Inh (DDR2) [%],%Inh (DLK) [%],%Inh (DMPK2) [%],%Inh (DMPK) [%],%Inh (DRAK1) [%],%Inh (DRAK2) [%],%Inh (DYRK1A) [%]
CNC(=O)c1ccccc1Nc1nc(Nc2ccc(N3CCOCC3)cc2)ncc1Cl.Cl [GSK1576028],66,85,56,99.8,99.9,34,95,69,89,52,31,81,95.1,73,95,25,81,95.1,60,94.4
Cl.c1ccc(-c2ccc3c(Nc4ccc5[nH]ncc5c4)ccnc3c2)nc1 [GW440137],0,17,30,0,8,0,15,0,23,12,0,0,67,3,1,6,0,0,6,21
Nc1ncc(-c2cccnc2)c2scc(-c3ccc4c(c3)CCN4C(=O)Cc3ccccc3)c12 [GSK683281],32,9,58,77,28,9,0,0,27,20,1,34,63,0,6,72,4,1,0,23
CCc1ccc(-c2ccc3c(c2)-c2c(cnn2C)S(=O)(=O)N3C)cc1,0,2,0,0,10,26,1,0,5,0,0,0,0,2,0,0,0,0,0,0
Nc1ncc(-c2ccc3nccc(-c4ccncc4)c3c2)cc1S(=O)(=O)N1CCOCC1 [GSK1627798],0,0,8,5,1,0,0,2,9,0,22,0,0,0,32,0,0,0,0,28
CC(=O)Nc1nc2cnc(Nc3cc(NC(=O)c4cccc(C5(C#N)CC5)c4Cl)ccc3C)nc2s1,0,0,0,0,0,52,0,0,0,23,0,0,100,99.4,0,0,0,0,10,0
COc1cc(Nc2ncc3c(C)nc(-c4cc5ccccc5[nH]4)n3n2)cc(OC)c1OC [GW869516],21,0,29,96.4,99.7,0,0,0,11,17,0,0,52,52,22,0,0,30,10,85
Cc1cccc(Nc2nc(N[C@H]3CCNC3)ncc2C(N)=O)c1.Cl [GSK2197149],14,11,15,52,0,13,69,51,22,16,30,0,0,0,35,4,0,53,22,24
COc1ccc(-c2coc3ccc(-c4nnc(SCc5ccc(OC)c(C(F)(F)F)c5)o4)cc23)cc1,0,24,0,22,24,10,15,0,0,38,8,0,2,0,0,0,0,0,0,0
Cc1ccc(C(=O)Nc2ccc(Nc3ccnc4cc(-c5nccs5)ccc34)cc2O)cc1.Cl [GW494702],0,0,4,0,100,8,0,0,10,0,0,0,22,46,69,0,0,5,0,3
